“And” between values parts separate entries of the source, which are not always exact repeats. Equal entries are not always repeated. Results filed as inconclusive are left out. Where a call stands in place of a potency, no number is given. The source made the active and inactive calls. The call rests on the fitted dose curve.
Assay: p53 small molecule agonists, cell-based qHTS assay with human liver microsomes (AID 1963577)
Conditions: HCT-116 p53RE-bla with human liver microsomes, ratio, 16 h; series mostly up to 66 µM
Text: National Center for Advancing Translational Sciences [NCATS]
Division of Preclinical Innovation [DPI]
U.S. Environmental Protection Agency [EPA]
National Institutes of Environmental Health Sciences [NIEHS]
National Toxicology Program [NTP]
U.S. Food and Drug Administration [FDA]
p53, a tumor suppressor protein, is activated following cellular insult, including DNA damage and other cellular stresses. The activation of p53 regulates cell fate by inducing DNA repair, cell cycle arrest, apoptosis, or cellular senescence. The activation of p53, therefore, is a good indicator of DNA damage and other cellular stresses. […] The activation of the reporter gene under culture conditions can be detected by fluorescence intensity.
Tox21 Assay Protocol Summary:
The p53RE-bla cells were dispensed at 4,000cells/3ul/well in 1536-well black-clear bottom plates. After the assay plates were incubated at 37 C, 5% CO2 incubator for 5 hours, 23 nL of compounds dissolved in DMSO, positive controls or DMSO only was transferred to the assay plate. Following compound addition, 3 uL of human liver microsomes (XenoTech, Kansas City, KS) at final concentration of 0.5 mg/mL and 1uL of Beta-Nicotinamide adenine dinucleotide 2-phosphate (NADPH) at final concentration of 0.5 mg/mL were transferred to the assay plate. The plates were incubated at 37 C for 16 hours. 1 uL of LiveBLAzer detection mixture was added to each well and the plates were incubated at room temperature in the dark for 2 h.
Potency means the concentration at half of the fitted maximal effect.

**Q.** For `CCC12COCN1COC2`, which Potency is on record?
**A.** The Potency was “inactive”.

**Q.** For `N#Cc1cc([N+](=O)[O-])ccc1N`, which Potency is on record?
**A.** The Potency was “inactive”.

**Q.** For `CC(C)CON=O`, which Potency is on record?
**A.** The Potency was “inactive”.

**Q.** Which Potency does the source give for `CN(C)C(=O)Nc1ccc(Cl)cc1` here?
**A.** The Potency was “inactive”.

**Q.** Which Potency does the source give for `Cn1cc(-c2ccccc2)c(=O)c(-c2cccc(C(F)(F)F)c2)c1` here?
**A.** Its Potency is “inactive”.

**Q.** With `OCC(O)CCl` (stereo not given) as the molecule, how does the Potency read?
**A.** Its Potency is “inactive”.

**Q.** With `CC(O)CN1CCN(CC(=O)[O-])CCN(CC(=O)[O-])CCN(CC(=O)[O-])CC1.[Gd+3]` (stereo not given) as the molecule, how does the Potency read?
**A.** Its Potency is “inactive”.

**Q.** Which Potency does the source give for `CNC(=O)Oc1cccc2ccccc12` here?
**A.** The Potency was “inactive”.

**Q.** With `c1nc[nH]n1` as the molecule, how does the Potency read?
**A.** Its Potency is “inactive”.

**Q.** Which Potency does the source give for `CCCCC(CC)COC(=O)c1ccc(C(=O)OCC(CC)CCCC)c(C(=O)OCC(CC)CCCC)c1` (stereo not given) here?
**A.** The Potency was “inactive”.

**Q.** For `CCSC(=O)N1CCCCCC1`, which Potency is on record?
**A.** The Potency was “inactive”.

**Q.** Which Potency does the source give for `FC(F)(F)c1ccc(Cl)cc1` here?
**A.** The Potency was “inactive”.

**Q.** For `CC(=O)CCC(C)=O`, which Potency is on record?
**A.** The Potency was “inactive”.

**Q.** With `CCN(CC)C(=O)/C(Cl)=C(\C)OP(=O)(OC)OC` as the molecule, how does the Potency read?
**A.** The Potency was 1.86 µM (active) and 9.13 µM (active).

**Q.** Which Potency does the source give for `C[C@]12CCC(=O)C[C@@H]1CC[C@@H]1[C@@H]2CC[C@]2(C)[C@@H](O)CC[C@@H]12` here?
**A.** The Potency was “inactive”.

**Q.** For `ClCCN1CCOCC1`, which Potency is on record?
**A.** Its Potency is “inactive”.

**Q.** With `CCCCOCCOP(=O)(OCCOCCCC)OCCOCCCC` as the molecule, how does the Potency read?
**A.** Its Potency is “inactive”.

**Q.** With `O=C(Nc1ccc(Br)cc1)c1cc(Br)cc(Br)c1O` as the molecule, how does the Potency read?
**A.** Its Potency is “inactive”.

**Q.** Which Potency does the source give for `CCCBr` here?
**A.** Its Potency is “inactive”.

**Q.** With `O=C(NCNC(=O)NC1C(=O)NC(=O)N1CO)NC1C(=O)NC(=O)N1CO` (stereo not given) as the molecule, how does the Potency read?
**A.** Its Potency is “inactive”.

**Q.** Which Potency does the source give for `Cc1cc(Cl)ccc1N=CN(C)C` here?
**A.** Its Potency is “inactive”.

**Q.** For `S=c1[nH]c2ccccc2[nH]1`, which Potency is on record?
**A.** Its Potency is “inactive”.

**Q.** For `CCOP(=O)(CN(CCO)CCO)OCC`, which Potency is on record?
**A.** The Potency was “inactive”.

**Q.** Which Potency does the source give for `O=C1CC(=O)NC(=O)N1` here?
**A.** The Potency was “inactive”.

**Q.** With `c1ccc2c(c1)CCCC2` as the molecule, how does the Potency read?
**A.** Its Potency is “inactive”.

**Q.** Which Potency does the source give for `CCCCOC(=O)c1ccccc1C(=O)O` here?
**A.** The Potency was “inactive”.

**Q.** Which Potency does the source give for `C=CC(=O)OCCCCCC(C)C` here?
**A.** The Potency was “inactive”.

**Q.** Which Potency does the source give for `O=C(O)c1nc(Cl)ccc1Cl` here?
**A.** Its Potency is “inactive”.

**Q.** Which Potency does the source give for `O=C(Cl)CCl` here?
**A.** The Potency was “inactive”.

**Q.** Which Potency does the source give for `CN(C)N=O` here?
**A.** Its Potency is “inactive”.

**Q.** With `Cc1ccc(OP(=O)(Oc2ccc(C)cc2)Oc2ccc(C)cc2)cc1` as the molecule, how does the Potency read?
**A.** The Potency was “inactive”.

**Q.** With `N#CCBr` as the molecule, how does the Potency read?
**A.** Its Potency is “inactive”.

**Q.** For `C=CC=O`, which Potency is on record?
**A.** Its Potency is “inactive”.

**Q.** With `Oc1ccc(Cl)cc1` as the molecule, how does the Potency read?
**A.** The Potency was “inactive”.

**Q.** With `O=P(OCCCl)(OCCCl)OCCCl` as the molecule, how does the Potency read?
**A.** Its Potency is “inactive”.

**Q.** With `COc1ccc(O)c(C(C)(C)C)c1` as the molecule, how does the Potency read?
**A.** The Potency was “inactive”.

**Q.** With `CCCCc1c(C)nc(NCC)[nH]c1=O` as the molecule, how does the Potency read?
**A.** The Potency was “inactive”.

**Q.** For `O=C(O)COc1ccc(Cl)cc1Cl`, which Potency is on record?
**A.** Its Potency is “inactive”.

**Q.** With `COC(=O)c1ccccc1N` as the molecule, how does the Potency read?
**A.** Its Potency is “inactive”.

**Q.** For `Cc1cccc(C)c1NC(=O)CN1CCCC1=O`, which Potency is on record?
**A.** The Potency was “inactive”.
